Measured values: PubChem BioAssay (NCI)
Compounds without any hit were thinned out: in the full panel of roughly 83,000, 20% have a hit.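 How to read the values: 0–100, growth inhibition (40 = 60% inhibited); 0, no net growth; -100 to 0, cell death (-40 = 40% of starting cells died; -100 = all dead).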 A number with no mark means an inactive call. Active and inactive are the calls of the source. The calls were made as follows: active = growth percent below 10; inactive = the rest.

Legend:
Assay in all cases: NCI-60 one-dose screen, 48 h (100 = growth as untreated, 0 = no growth, -100 = all killed)
HCT-15 colon = conditions: 10 µM unless noted
HT29 colon = conditions: 10 µM unless noted
SNB-75 CNS = conditions: 10 µM unless noted
SNB-19 CNS = conditions: 10 µM unless noted
U251 CNS = conditions: 10 µM unless noted
PC-3 prostate = conditions: 10 µM unless noted
SK-MEL-5 melanoma = conditions: 10 µM unless noted
UACC-62 melanoma = conditions: 10 µM unless noted
LOX IMVI melanoma = conditions: 10 µM unless noted
SK-MEL-28 melanoma = conditions: 10 µM unless noted
SK-MEL-2 melanoma = conditions: 10 µM unless noted
EKVX NSCLC = conditions: 10 µM
SN12C renal = conditions: 10 µM unless noted
UO-31 renal = conditions: 10 µM unless noted
TK-10 renal = conditions: 10 µM unless noted
ACHN renal = conditions: 10 µM unless noted
CAKI-1 renal = conditions: 10 µM unless noted
A498 renal = conditions: 10 µM unless noted
CCRF-CEM leukemia = conditions: 10 µM
MOLT-4 leukemia = conditions: 10 µM unless noted

SMILES	growth (HCT-15 colon)	growth (HT29 colon)	growth (SNB-75 CNS)	growth (SNB-19 CNS)	growth (U251 CNS)	growth (PC-3 prostate)	growth (SK-MEL-5 melanoma)	growth (UACC-62 melanoma)	growth (LOX IMVI melanoma)	growth (SK-MEL-28 melanoma)	growth (SK-MEL-2 melanoma)	growth (EKVX NSCLC)	growth (SN12C renal)	growth (UO-31 renal)	growth (TK-10 renal)	growth (ACHN renal)	growth (CAKI-1 renal)	growth (A498 renal)	growth (CCRF-CEM leukemia)	growth (MOLT-4 leukemia)
Cc1ccc(C(=O)Nc2ccc(CN3CCN(C)CC3)c(C(F)(F)F)c2)cc1C#Cc1cnc(N)c2ccc(F)cc12	-93.4% (active)	-85% (active)	-70.4% (active)	-99.1% (active)	-89.2% (active)	-82.7% (active)	-96% (active)	-83.9% (active)	-91.4% (active)	-96.2% (active)	-56.2% (active)	-92.2% (active)	-90.8% (active)	-97.3% (active)	-84.5% (active)	-100% (active)	-58% (active)	-69.9% (active)	-58.7% (active)	-67.1% (active)
CC(C)OC(=O)Nn1cnc2ccccc21	120%	111%	128%	111%	106%	101%	108%	107%	114%	128%	106%	106%	113%	93.1%	87.6%	114%	92.2%	119%	81%	75.2%
O=C(/C=C/c1ccc(Br)cc1)c1ccccc1	72.5%	69.8%	101%	86.9%	69%	82%	95.3%	92.2%	59.6%	109%	103%	109%	91.6%	80.3%	64%	100%	101%	77.4%	81.6%	92.3%
CCC(C)(C)c1ccc(OCCCCCCN2CCNCC2)cc1	-36.1% (active)	8.87% (active)	60.5%	68.6%	18.8%	64.3%	34.2%	85.6%	-47.1% (active)	74.2%	96.9%	115%	88.2%	63.5%	90.4%	42.6%	70%	71.2%	4.24% (active)	10.4%
O=C(Nc1ccc(Cl)cn1)C1(c2ccccc2)CCCCC1	112%	85.6%	106%	106%	97.5%	104%	91.6%	94.4%	101%	105%	116%	96%	106%	181%	126%	112%	120%	141%	14.1%	63.3%
CC(=O)OC1CC2C3CCC4C[C@@H](NC(=O)C=C(C)C)CC[C@]4(C)C3CC[C@]2(C)[C@H]1C(C)N(C)C (stereo not given in full)	-38.7% (active)	-20.9% (active)	8.51% (active)	49.2%	11.5%	13.1%	-95.2% (active)	-52.6% (active)	-15% (active)	-91.3% (active)	5.9% (active)	29.3%	14.3%	8.5% (active)	48.4%	21.4%	-19.6% (active)	33.2%	0.674% (active)	-31.9% (active)
COc1cc(-c2nc3c(c(C)nc4c3nnn4-c3ccccc3)c(=O)o2)cc(OC)c1OC	113%	115%	89.6%	110%	111%	104%	106%	102%	101%	101%	107%	115%	102%	87.9%	104%	103%	94.8%	61.1%	96.2%	102%
O=C(Nc1cccc(Cn2c(=O)[nH]c3ccc(Oc4ncccn4)cc3c2=O)c1)c1cccc(F)c1	83%	75.7%	75%	72.6%	82.3%	64.3%	65.5%	58.4%	86%	93.8%	74.3%	78.6%	78%	58.9%	81%	80.9%	89%	66%	75.7%	54.7%
CC([C@H]1CCC2C3CCC4C[C@@H](N)CC[C@]4(C)C3CC[C@@]21C)N(C)C (stereo not given in full)	3.11% (active)	15.1%	55.8%	98.7%	65.9%	64.5%	-47.8% (active)	50.9%	17.5%	-26.6% (active)	91.7%	69.4%	75.8%	-4.26% (active)	109%	78.1%	48.8%	89.4%	42.3%	38.6%
COc1cccc(Cn2cc3c(c2)-c2oncc2CC3)c1	18.7%	9.25% (active)	25.2%	39.4%	31.7%	27.4%	6.37% (active)	46.2%	34.7%	51.9%	35.5%	27.2%	34.5%	38.8%	69.4%	42.7%	13.9%	36.4%	15.2%	26.6%
CCOC(=O)C1=C(C(F)(F)F)NC(=S)NC1CN1C(=O)c2ccccc2C1=O (stereo not given)	109%	108%	104%	112%	102%	90.5%	103%	101%	105%	108%	100%	113%	105%	98.1%	107%	105%	88.3%	133%	40.7%	93.7%
CCCC(C)c1cc(Cc2cc(Cl)cc(Cl)c2O)c(O)c(Cc2cc(Cl)cc(Cl)c2O)c1 (stereo not given)	6.15% (active)	14.4%	12.2%	24.2%	7.55% (active)	3.76% (active)	-58.5% (active)	-5.72% (active)	5.31% (active)	8.03% (active)	1.41% (active)	6.21% (active)	5.5% (active)	6.1% (active)	17.4%	0.12% (active)	15.6%	-29.8% (active)	6.76% (active)	-8.73% (active)
CC1(C)NCCC[C@]2(C)[C@H]3CC=C4[C@@H]5C[C@](C)(COC(=O)c6ccccc6C(=O)O)CC[C@]5(C)CC[C@@]4(C)[C@]3(C)CC[C@@H]12	43.8%	9.9% (active)	74.7%	68.9%	41.1%	43.1%	77.5%	88.2%	54.4%	93.4%	83.5%	86.7%	65.5%	87.4%	36%	43.3%	86%	107%	35.8%	20.5%
COC(=O)/C=C/c1cc(O)c2oc(-c3ccc(O)c(O)c3)c(C(=O)OC)c2c1	14.1%	59.8%	7.74% (active)	31.7%	18.1%	11.4%	-13.3% (active)	36.6%	19.1%	57.2%	43%	49.7%	34.4%	22.6%	46.7%	30.2%	19.9%	18.2%	3.32% (active)	19.2%
O=C(O)CC1Cc2ccccc2C1C(=O)O (stereo not given)	101%	106%	92.4%	95%	103%	94.5%	103%	97.3%	91.7%	109%	101%	105%	95.2%	79.6%	96.5%	109%	104%	90.3%	85.7%	82.3%
